# Source: PubChem BioAssay
# In the library only some 4.2% were active in any assay of this set; here they are far more common.
# 12-LOX inh = blocks human arachidonate 12S-lipoxygenase. P18054. purified 12hLO, xylenol orange hydroperoxide absorbance. Potency, µM (doses to about 108 µM), for the others: at the highest dose activity change, negative = inhibition, actives largely listed as inhibitors. actives 1.1% (n = 580,000). AID 1671190
#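 Purified human 12hLO (150 nM final) in 25 mM Hepes, 0.01% Triton X-100, pH 7.0 was preincubated 15 min at room temperature with compound. Then 40 uM arachidonic acid was added, 30 min. Hydroperoxide was read by Fe-XO absorbance ratio 573/405 nm.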
# PLK1 PBD block = blocks phosphopeptide binding to human PLK1 polo-box domain; P53350; Plk1 PBD binding of FITC phosphopeptide, fluorescence polarization; Potency, µM, for inactives: max response, negative = inhibition, most hits filed as inhibitors; actives 2.8% (n = 360,000); AID 720504; note: series mostly up to about 57 µM; nearly all actives have a fitted effect of over 65% in size
# VDR inh = inhibitors of human vitamin D receptor. P11473. VDR-SRC2-3 peptide fluorescence polarization, 2 h. Potency, µM, for inactives: max response, negative = inhibition, actives largely listed as inhibitors. actives 0.93% (n = 400,000). AID 504847
# Target sequence (P11473 whole entry, looked up): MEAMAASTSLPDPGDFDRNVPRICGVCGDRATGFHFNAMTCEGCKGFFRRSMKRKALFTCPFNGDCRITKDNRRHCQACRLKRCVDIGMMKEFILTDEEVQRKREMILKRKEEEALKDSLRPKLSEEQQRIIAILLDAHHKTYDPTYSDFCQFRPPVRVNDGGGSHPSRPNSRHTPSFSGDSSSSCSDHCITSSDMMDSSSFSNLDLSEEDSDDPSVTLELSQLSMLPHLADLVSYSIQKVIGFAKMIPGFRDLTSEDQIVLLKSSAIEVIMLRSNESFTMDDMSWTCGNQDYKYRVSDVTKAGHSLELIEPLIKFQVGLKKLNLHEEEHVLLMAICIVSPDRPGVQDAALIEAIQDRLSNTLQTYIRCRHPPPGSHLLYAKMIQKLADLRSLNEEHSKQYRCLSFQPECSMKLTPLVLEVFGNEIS
#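 The screen uses fluorescence polarization to detect compounds that interfere with recruitment of the SRC2-3 coactivator peptide to VDR; plates are read after 2 h at room temperature.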
# Sfp inh = Sfp phosphopantetheinyl transferase inhibition. Q9F4F7. Biochemical Sfp PPTase activity, qHTS. Potency, µM, for inactives: largest response in the series, negative = inhibition, actives largely listed as inhibitors. actives 3.5% (n = 310,000). AID 1490;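 note: the enzyme is Sfp with the accession as filed and its product quenches rhodamine fluorescence; 0% = enzyme reaction without inhibitor and -100% = no enzyme wells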
#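 Fluorescence-quenching assay: 15 nM Sfp-PPTase preincubated 15 min at room temperature with compound, then 5 uM rhodamine-CoA and 12.5 uM BHQ-2-labelled YbbR peptide added. Fluorescence (ex 525/em 598 nm) read at start and after 30 min; difference gives rate.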
# Active calls of the source: *; ? = inconclusive; / = not tested or not shown; [ ] = another dose, or the depositor's remark. Calls come from the whole dose curve; as a rule, active = well fitted curve in the direction sought with a large enough effect; inconclusive = small, poorly fitted or top-dose-only effect, or another doubt; inactive = no such curve, though single readings can be large; an effect the other way counts as inactive or inconclusive. Unless noted, % is set by controls: 0 for no effect and ±100 for the full control effect; potency is the fitted concentration of half-maximal effect.
SMILES,12-LOX inh,PLK1 PBD block,VDR inh,Sfp inh
N#Cc1c(N)n(CCc2ccc(F)cc2)c2nc3ccccc3nc12,203%,6%,-16%,12%
CC(=O)OCC1=C(C(=O)O)N2C(=O)C(NC(=O)c3ccc(COc4cccc(Cl)c4Cl)o3)C2SC1 (stereo not given),4%,?,25µM*,-21%
O=C(O)COc1ccc(/C=N/NC(=O)c2ccc(-c3csc(Nc4ccc(Cl)cc4)n3)cc2)cc1,?,?,-9%,45µM*
CCCC(=O)Nc1ccc2nc(N3CCN(C(=O)OCC)CC3)cc(C(=O)O)c2c1,7.9µM*,/,/,/
OCCNCCOc1ccccc1-c1ccccc1,-20%,-6%,-5%,2%
CC(=O)NC1C(OCc2ccccc2)OC(CO)C(OC(C)=O)C1OC(C)=O (stereo not given),-8%,-4%,-7%,17%
c1ccc2[nH]c(NCCCN3CCOCC3)nc2c1,-10%,1%,3%,7%
O=S(=O)([N-]c1nc2ccccc2nc1-[n+]1ccccc1)c1ccccc1,?,6%,-17%,9%
N#Cc1ccc(CS(=O)(=O)c2nnnn2-c2ccccc2)cc1,/,/,45µM*,9%
COc1cccc(Cn2c(Cn3c(-c4cnccn4)nc4ccccc43)nc3ccccc32)c1,7%,-7%,/,/
COc1ccc(S(=O)(=O)NCCSCc2ccco2)cc1OC,-8%[57.4 µM],-4%,10%,28µM*
Cc1ccc(S(=O)(=O)N2[C@@H](c3ccc(C(C)(C)C)cc3)C(C(=O)O)=CC[C@H]2c2ccc(Cl)c(Cl)c2)cc1,35µM*,27µM*,2%,/
CC(C)C(=O)Nc1cccnc1,0%,-2%,-2%,16%
Brc1ccc(-c2nc3ncccn3c2NC2CCCCC2)o1,?,21µM*,-20%,-1%
CCCN1CCN(CC2=C(C(=O)OCC)C(c3ccc(Cl)cc3)NC(=O)N2)CC1 (stereo not given),-15%,/,-3%,/
Cc1noc2ncnc(N3CCC4(CC3)CC(c3ccccc3)CN(C)C4)c12 (stereo not given),29%,/,/,/
COc1ccc(CCN(C)CC(=O)Nc2ccc(F)c(Cl)c2)cc1OC,-2%,-2%,-9%,16%
CC(=O)CC(=O)Nc1ccn(-c2ccccc2)n1,363%,-5%,3%,7%
O=C(/C=C/c1ccc(Br)cc1)c1ccc(Cl)cc1,4%,/,/,/
CC(C)c1ccc(/C=N/N2CCCCC2)cc1,?,-12%,-14%,63µM*
O=S(=O)(c1ccc2ccccc2c1)N(Cc1ccco1)Cc1cccs1,50µM*,/,/,/
CCc1ccc(Nc2n[n+](-c3ccccc3)c(-c3ccc(OCc4ccccc4)cc3)s2)cc1,22µM*,?,11%,-7%
Cc1cc(OCCN2CCC(Cc3ccccc3)CC2)ccc1[N+](=O)[O-],6.3µM*,6%,0%,-24%
COc1ccc(NS(=O)(=O)c2ccc(NC(=O)Cc3cccs3)cc2)cc1,?,-23%,-17%,16%
CCOC(=O)[C@]12CCCC=C1N(Cc1ccco1)C(=O)[C@H](CC(=O)N1CCCC1)C2,6%,-7%,/,/
SMILES,12-LOX inh,PLK1 PBD block,VDR inh,Sfp inh
O=C(O)CCc1ccc(-c2cccs2)n1-c1ccc(C(=O)O)cc1,?,?,-29%,28µM*
CCOc1ncccc1C(=O)OCC(=O)c1ccc(F)cc1,-22%,17µM*,?,14%
CCCc1cc(=O)[nH]c(SCC(=O)CSc2nc(CCC)cc(=O)[nH]2)n1,?,-16%,?,56µM*
CCOC(=O)CNc1nnc(SCC(=O)OCC)[nH]c1=O,2%,?,40µM*,-28%
CCc1nc(SCC(=O)c2ccc3c(c2)OCCO3)c2ccccc2n1,?,-18%,?,50µM*
COc1ccc(CCNC(=O)c2ccccc2NC(=O)C2=C(C)OCCS2)cc1OC,3%,-5%,3%,12%
COc1ccc(/C=N/N=C2/NC(=O)C(CC(=O)O)S2)cc1OCc1ccc(Cl)cc1 (stereo not given),-2%,-21%,-20%,-3%
N#Cc1ccc(N2CCOCC2)c([N+](=O)[O-])c1,1%,15µM*,?,-2%
COc1ccc(S(=O)(=O)N2CCOCC2)cc1NC(=O)CSc1nc(C)c(C)c(C)n1,-2%,?,-20%,/
COc1ccc(-c2ccc(OC)c(OC)c2OC)c(OC)c1OC,2%,-4%,-2%,/
O=C(CCC[C@H]1NC[C@@H]2CC1CN(Cc1ccccc1)C2)N1CCCC1,11%,/,/,/
CCCN(CC1CCOC1)S(=O)(=O)c1ccc(Br)cc1 (stereo not given),28%,/,/,/
COc1ccc(-c2ccc([C@H]3[C@@H]4C=CCC[C@@]4(C)C(=O)N3Cc3ccccc3)c(F)c2)cc1,-24%,-5%,-13%,32µM*
CC(C)CCn1c(SCC(=O)c2ccccc2)nc2c1c(=O)n(C)c(=O)n2C,18µM*,/,/,/
CC1(C)CC(=O)C=C(c2ccccc2-c2ccc(S(C)(=O)=O)cc2)C1=O,-8%,-2%,/,/
CC(OC(=O)/C=C/c1ccco1)C(=O)Nc1cccc([N+](=O)[O-])c1 (stereo not given),-26%,-4%,-7%,?
Cc1nc(Nc2ccc(Cl)cc2)c2nnn(Cc3ccccc3)c2n1,-25%,27µM*,-2%,21%
O=C(c1ccncc1)N1CCC(Cc2nc(C3CC3)n[nH]2)CC1,31%,/,/,/
COC(=O)C(N)Cc1ccc(OC)c([N+](=O)[O-])c1 (stereo not given),?,4%,-17%,-2%
CCC(=O)Nc1cc(=O)[nH]c2nc(-c3ccc(Cl)cc3)nn12,0%,21µM*,?,25%
COCCO[C@H]1C(=O)N(C2CCN(C(=O)c3ccnn3C)CC2)[C@H]1c1ccncc1,18%,/,/,/
Nc1ccc2oc(-c3cc(Br)ccc3Cl)nc2c1,13%,30µM*,-25%,10%
Cc1ccc(C2CC(=O)C=C(NCC(C)C)C2)cc1 (stereo not given),?,27µM*,?,14%
NC(=O)C1CNc2ccccc2O1 (stereo not given),51%,-2%,-16%,3%
Fc1ccc(/C=N/NC(=S)Nc2ccc(Cl)cc2)cc1F,-13%,-4%,-10%,21%
SMILES,12-LOX inh,PLK1 PBD block,VDR inh,Sfp inh
CC1(C)Cc2c(C#N)c(NCC3CCCO3)nc(-c3ccco3)c2CO1 (stereo not given),-4%,-10%,0%,7.9µM*
O=C1C(Cl)=C(NCCc2ccccc2)C(=O)c2ccccc21,4µM*,2.7µM*,18µM*,/
CC1CCCCC1NC(=O)Cn1c(=O)oc2cc(S(=O)(=O)N3CCCC3)ccc21 (stereo not given),11%[57.4 µM],-14%,-8%,10%
CC(=O)N1N=C2/C(=C/c3ccccc3)CCCC2C1c1ccccc1 (stereo not given),-5%,27µM*,71µM*,-19%
CCC(C)NC(=O)c1c(N)n(/N=C/c2ccccn2)c2nc3ccccc3nc12 (stereo not given),-24%,-5%,16%,10µM*
CCCCN(CCCC)CC(O)CN1C(=O)NC(C)(C)C1=O (stereo not given),0%,-4%,1%,0%
CCOC(=O)C1=CCN(S(=O)(=O)c2ccccc2Br)C1c1ccc(F)cc1 (stereo not given),-23%,-7%,/,/
Cc1nc(-c2ccc3c(c2)-c2ccccc2C3)cs1,0.32µM*,/,/,/
